The results in this text go back to PubChem BioAssay (NCATS).

Inconclusive results are not listed. Active and inactive are the calls of the source. Calls follow the shape of the dose curve; as a rule, active = well fitted curve in the direction sought with a large enough effect; inconclusive = small, poorly fitted or top-dose-only effect, or another doubt; inactive = no such curve, though single readings can be large; an effect the other way counts as inactive or inconclusive. *1 amine or outer side, *2 acyl side, *3 side chain or, on linkers, in order; H or OH if unused. Where a SMILES comes first, the peptide text is derived from it. [ ]: non-standard residue; d: D form. The star is where a group is joined. ξ: configuration not given here. X9 = CCC(C)(N*)C(=O)C1CC[C@@H](C(=O)N[C@@H](Cc2ccccc2)C(=O)NCC(=O)O)N1; X8 = O=C([C@@H]1CC(O)CN1[*:1])[*:2]; aIle = CC[C@@H](C)[C@H](N)C(=O)O; Thr(3ξ) = CC(O)[C@H](N)C(=O)O; ξIva = CCC(C)(N)C(=O)O; Aib = CC(C)(N)C(=O)O

Test [1] concerns Nanoluciferase (engineered Oplophorus gracilirostris luciferase). Description: Primary Nanoluciferase (NLuc) qHTS assay for identification of artifact compounds. (AID 1845222). Also: potency is read from the fitted curve at half-maximal effect.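 As to activity, negative = inhibition: NLuc secreted into diluted conditioned medium of S16 cells; series mostly up to about 54 µM; 0% = DMSO and -100% = no enzyme.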 In outline:
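NLuc from S16 cell medium (1:55) plus test compounds, 15 min, room temperature. Luminescence after Nano-Glo (1:100) addition, 5 min.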
For orientation: Quantitative high-throughput screening tests each substance at several concentrations.

Test [2] in a line: Primary redox qHTS assay for identification of artifact compounds. (AID 1845223).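 Also: 0% = DMSO and 100% = reference compound.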 In outline: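 Redox-cycling detection via DTT (250 uM final) oxidation coupled to Amplex Red (25 uM)/HRP (250 mU/mL) in HBSS. 15 min preincubation plus 30 min after DTT, room temperature. Ex/Em 525/598 nm; 4-parameter Hill fit against DMSO and 10 uM DA3003.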

Take `CC(=O)c1c(C)cccc1O[C@@H]1O[C@H](CO)[C@@H](O)[C@H](O)[C@H]1O`: the Potency entry in test [1] and in test [2] was “inactive” throughout.
For `Cc1noc2c1-c1ccccc1C(c1ccc(Cl)cc1)=N[C@H]2CC(N)=O`, the Potency result in test [1] and in test [2] was “inactive” in each case.
As for `C=C1CCC(OC(C)=O)C2(C)CC3OC(=O)C(C)=C3CC12` (stereo not given), the Potency result in test [1] and in test [2] was “inactive” in each case.
On to `C/C=C(/C)C(=O)OC1CC(C)(C)CC2C3=CCC4C5(C)CCC(OC6OC(C)C(OC7OC(C(=O)O)C(O)C(OC8OC(CO)C(O)C(O)C8OC8OC(CO)C(O)C(O)C8O)C7O)C(O)C6O)C(C)(C)C5CCC4(C)C3(C)C(OC(=O)/C=C/C=C/C=C/CCC)C(OC(C)=O)C12CO` (stereo not given), for which the activity, negative = inhibition in test [1] is -1.65% [at 11.6 µM] (inactive). In test [2], the redox activity (% of DA3003) is 13.7% [at 11.5 µM] (inactive).
For the compound `O=C(/C=C/c1ccccc1)O[C@@H]1[C@@H](CO)O[C@@](CO)(O[C@H]2O[C@H](CO)[C@@H](O)[C@H](O)[C@H]2O)[C@H]1O`, the Potency entry in test [1] and in test [2] was “inactive” each time.
Take `O=C(O)C1(c2ccc(-c3ccc(Cl)c(Cl)c3)c(F)c2)CC1`: the Potency in test [1] was 16.9 µM (active). Also, in test [2], the Potency result is “inactive”.
For the compound `OCC1OC(Oc2cc(O)cc(/C=C/c3ccc(OC4OC(CO)C(O)C(O)C4O)cc3O)c2)C(O)C(O)C1O` (stereo not given), the Potency result in test [1] and in test [2] was “inactive” in each case.
In the case of `C[C@]1(OC(=O)/C=C/c2ccc(O)cc2)C[C@@H](O)[C@]2(O)C=CO[C@@H](O[C@@H]3O[C@H](CO)[C@@H](O)[C@H](O)[C@H]3O)C12` (stereo not given in full), the Potency result in test [1] and in test [2] was “inactive” in each case.
As for `CC1(C)C2CC[C@@]34CC(CC[C@H]3[C@]2(C)CC[C@@H]1O[C@@H]1O[C@H](CO)[C@@H](O)[C@H](O)[C@H]1O)[C@](C)(O)C4` (stereo not given in full), the Potency entry in test [1] and in test [2] was “inactive” in each case.
As for `CC[C@@H](C)[C@H](NC(=O)C(C)(C)NC(=O)[C@H](CCC(N)=O)NC(=O)C(C)(CC)NC(=O)[C@H](Cc1c[nH]c2ccccc12)NC(C)=O)C(=O)N[C@H](C(=O)NC(C)(C)C(=O)N[C@@H](CC(C)C)C(=O)NC(C)(C)C(=O)N1CCC[C@H]1C(=O)N[C@@H](CCC(N)=O)C(=O)NC(C)(C)C(=O)N1CC(O)C[C@H]1C(=O)NC(C)(CC)C(=O)C1CC[C@@H](C(=O)N[C@@H](Cc2ccccc2)C(=O)NCC(=O)O)N1)C(C)O` (stereo not given in full) (Ac-W[ξIva]Q[Aib][aIle][Thr(3ξ)][Aib]L[Aib]PQ[Aib][X8]-X9), the activity, negative = inhibition in test [1] was -3.07% [at 6.45 µM] (inactive). For the same compound, the redox activity (% of DA3003) in test [2] was 8.28% [at 6.41 µM] (inactive).
For `Nc1ncnc2c1c(COc1cccc(Cl)c1)nn2C1CCOCC1`, the Potency result in test [1] and in test [2] was “inactive” throughout.
Take `CC(=O)O[C@H]1C[C@@H](O)C(C)(C)C2C[C@@H](OC(C)=O)[C@@]3(C)C4=CCC(C(CO)CC(O)C5OC5(C)C)[C@]4(C)CCC3[C@]21C` (stereo not given in full): the Potency entry in test [1] and in test [2] was “inactive” in each case.
On to `COc1cc(OC)cc(-c2ccc3c(-c4ccc(F)cc4)[nH]nc3n2)c1`, for which the Potency entry in test [1] and in test [2] was “inactive” throughout.
`CC(C)C1(O)C=C2C(=O)CC3C(C)(C(=O)O)CCCC3(C)C2CC1` (stereo not given): the Potency entry in test [1] and in test [2] was “inactive” throughout.
For the compound `CC(C)(O)C1CCC2(C)CCCC(C)(O)C2C1` (stereo not given), the Potency entry in test [1] and in test [2] was “inactive” each time.
In the case of `CC1=C2CC(=O)C(C)CC/C=C(\C)CC2OC1=O` (stereo not given), the Potency result in test [1] and in test [2] was “inactive” throughout.
Regarding `C[C@H]1/C=C/C=C/C=C/C=C/C=C/[C@@H](O)[C@H](C(=O)O)[C@H](O)C[C@H](O)CCC[C@H](O)C[C@H](O)C[C@H](O)[C@@H](C)C(=O)O[C@@H]1C`, the Potency entry in test [1] and in test [2] was “inactive” throughout.
Consider `COc1cccc2c1c(O)c(C(=O)N(C)c1ccc(C(F)(F)F)cc1)c(=O)n2C`, for which the Potency result in test [1] and in test [2] was “inactive” each time.
As for `C[C@]12CCC[C@](C)(C(=O)O)C1[C@@H](O)[C@@H](O)C13CC(CCC12)C(CO)(O[C@@H]1O[C@H](CO)[C@@H](O)[C@H](O)[C@H]1O)C3` (stereo not given in full), the Potency entry in test [1] and in test [2] was “inactive” throughout.
In the case of `COc1cc(O)c2c(c1Cl)CC(C)OC2=O` (stereo not given), the Potency result in test [1] and in test [2] was “inactive” in each case.
`CC(C)CC(=O)OC[C@@]1(O)C[C@@]23CC[C@H]4[C@@](C)(CCC[C@@]4(C)C(=O)O)[C@@H]2CC[C@@H]1C3`: the Potency result in test [1] and in test [2] was “inactive” each time.
`O=C(CCc1ccccc1)c1c(O)c([C@@H]2O[C@H](CO)[C@@H](O)[C@H](O)[C@H]2O)c(O)c([C@@H]2O[C@H](CO)[C@@H](O)[C@H](O)[C@H]2O)c1O`: the Potency result in test [1] and in test [2] was “inactive” throughout.
Take `Oc1ccccc1-c1cc(-c2ccccc2F)[nH]n1`: the Potency result in test [1] and in test [2] was “inactive” throughout.
`O=C(NC1Cc2ccccc2N(C[C@@H](O)CO)C1=O)c1cc2cc(Cl)sc2[nH]1` (stereo not given in full): the Potency entry in test [1] and in test [2] was “inactive” throughout.
As to `C=CCc1ccc(O[C@@H]2O[C@H](CO)[C@@H](O)[C@H](O)[C@H]2O)c(O[C@@H]2O[C@H](CO)[C@@H](O)[C@H](O)[C@H]2O)c1`, the Potency entry in test [1] and in test [2] was “inactive” each time.
